MmCpn inh: inhibitors of Methanococcus maripaludis chaperonin TRiC (MmCpn). purified Mm-Cpn ATPase, ADP Transcreener TR-FRET. Potency, µM (top dose mostly 76.9 µM), for inactives: top-dose activity, negative = inhibition, actives largely listed as inhibitors. actives 0.031% (n = 330,000). AID 504842; also: potency is read from the fitted curve at half-maximal effect; % is scaled to controls: 0 for no effect and ±100 for the full control effect; nearly all actives have a fitted effect of over 80% in size
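25 nM Mm-CPN + cpd, 10 min 37°C; + 10 uM ATP, 30 min 37°C; buffer 30 mM Tris pH 7.4, 100 mM KCl, 5 mM MgCl2, 1 mM DTT; Transcreener ADP HTRF detection 30 min RT.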
HEK293 tox: cytotoxicity in counter-screen for GLP-1R inverse agonists | HEK293 cAMP-luciferase reporter cells, luminescence, 24 h | Potency, µM (titrated, usually from 38.3 µM), without a hit: at the highest dose activity change, negative = inhibition, hits mostly inhibitors | actives 0.13% (n = 410,000);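 also: loss of luciferase light is scored as toxicity; potency is read from the fitted curve at half-maximal effect; % is scaled to controls: 0 for no effect and ±100 for the full control effect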
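Cells in DMEM/10% Nu serum/1% pen-strep, 1536-well format. Pre-incubated 12 h, dosed with 23 nL compound, incubated a further 24 h. Luciferase detection, 12 min at room temp, luminescence.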
GLP1R inv ag: acts as inverse agonist at human GLP-1 receptor | P43220 | HEK293 GLP-1R CRE-luciferase, luminescence, 24 h; GLP-1R form is constitutively active | Potency, µM (top dose mostly 38.3 µM), for inactives: at the top dose activity change, negative = inhibition, actives largely listed as inhibitors | actives 1.6% (n = 410,000) | AID 624417; also: potency is read from the fitted curve at half-maximal effect; % is scaled to controls: 0 for no effect and ±100 for the full control effect; nearly all actives have a fitted effect of over 55% in size
Target sequence (P43220 whole entry, looked up): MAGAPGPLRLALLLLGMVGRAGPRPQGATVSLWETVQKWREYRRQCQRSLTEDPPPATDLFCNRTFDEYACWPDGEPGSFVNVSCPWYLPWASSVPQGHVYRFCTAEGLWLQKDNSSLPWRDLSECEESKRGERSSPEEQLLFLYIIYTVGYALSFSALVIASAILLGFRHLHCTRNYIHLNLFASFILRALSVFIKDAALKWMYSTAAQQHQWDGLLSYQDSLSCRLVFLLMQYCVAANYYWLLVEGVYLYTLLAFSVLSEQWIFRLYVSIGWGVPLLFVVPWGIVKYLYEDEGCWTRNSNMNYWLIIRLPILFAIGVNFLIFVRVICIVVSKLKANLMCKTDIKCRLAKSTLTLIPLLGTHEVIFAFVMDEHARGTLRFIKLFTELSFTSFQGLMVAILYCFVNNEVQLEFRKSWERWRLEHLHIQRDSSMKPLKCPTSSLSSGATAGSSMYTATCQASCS
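Cells are plated, allowed 12 hours at 37 deg C, then treated with compounds for 24 hr before luciferase detection reagent is added and luminescence is read after 12 min at room temperature. The HEK293 line carries constitutively active GLP-1R with a cAMP-responsive reporter.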
CCT modulator: modulators of cytosolic chaperonin (CCT/TRiC) activity. actives 0.3% (n = 360,000). activity change, % (concentration not given with the values), hits read low. AID 651819. purified chaperonin ATPase assay, HTRF ADP detection, 30 min; in the data active = activity change below about -30%; also: % is scaled to controls: 0 for no effect and ±100 for the full control effect
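First, chaperonin was dispensed at 40 nM or 20 nM final depending on batch activity. Next, compounds were pinned at 76 uM and ATP added at 10 uM. After 30 min at 37 °C, ADP detection reagents ran 30 min at ambient temperature.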
GLP-1R agonist: GLP-1 receptor (human) agonism; P43220; HEK293 GLP-1R CRE-luciferase, luminescence, 4-6 h; cells express a hypersensitive GLP-1R form; Potency, µM (doses to about 45.6 µM), inactives show top-dose activation, usual class: activators; actives 0.007% (n = 380,000); also: potency is read from the fitted curve at half-maximal effect; % of control where 0% means no effect
uPA generation: blocks generation of uPA at the cell surface; Potency, µM (highest dose often 38.3 µM), for inactives: at the top dose activity change, negative = inhibition, most hits filed as inhibitors; AID 540303; cell surface uPA generation assay, qHTS; actives 0.31% (n = 330,000); active = well fitted inhibition curve with a large enough effect; inconclusive = small, poorly fitted or top-dose-only effect; inactive = no such curve, though single readings can be large or run the other way; tested in mouse RAW 264.7 cells; also: potency is read from the fitted curve at half-maximal effect; % is scaled to controls: 0 for no effect and ±100 for the full control effect; nearly all actives have a fitted effect of over 55% in size
Starred values were filed as active, the others as inactive; ? = inconclusive; / = no result given. A selection: hits, their analogues and other compounds. The true share with any hit is near 2.2%. Unless noted, calls follow the shape of the dose curve; as a rule, active = well fitted curve in the direction sought with a large enough effect; inconclusive = small, poorly fitted or top-dose-only effect, or another doubt; inactive = no such curve, though single readings can be large; an effect the other way counts as inactive or inconclusive.

SMILES | MmCpn inh | HEK293 tox | GLP1R inv ag | CCT modulator | GLP-1R agonist | uPA generation
O=c1c2c3c(sc2n(Cc2cc(=O)n4ccccc4n2)c(=O)n1-c1ccccc1)CCC3 | / | 11.5% | 1.9% | / | / | /
Cc1c(Br)c([N+](=O)[O-])nn1CC(=O)N1CCc2ccccc21 | 0.4% | 11.8% | 0.4% | -0.5 | -0.2% | -0.5%
CCOc1ccccc1NC(=O)CN1C(=O)CC(c2ccc(C)c(C)c2)=Nc2ccccc21 | / | 4.8% | 16.7% | / | / | /
COc1cc(C2OC(=O)c3c2ccc(OC)c3OC)ccc1O (stereo not drawn) | -5.8% | / | / | / | / | /
COc1cccc(C(=O)Nc2nc(-c3nnn(-c4cccc(Cl)c4C)c3C)ns2)c1 | / | 6.9% | ? | / | / | /
C/C(=N\O)c1ccc(OCC(=O)N2CCCCC2)cc1 | / | / | / | / | 6.4% | /
Cc1cccc(NC(=O)c2onc3c2CCCC3)c1C | -1.7% | -4.0% | -35.9% | -1.9 | 4.4% | -6.9%
C=CCn1c(SCC(=O)Nc2c(C)n(C)n(-c3ccccc3)c2=O)nc2sc(C)c(-c3ccccc3)c2c1=O | -1.2% | -2.6% | 3.16µM* | 0.7 | 3.6% | -2.4%
COc1ccc(-c2cc(C(F)(F)F)nc(SCCC(=O)Nc3ccc(O)cc3)n2)cc1 | / | -8.1% | -26.4% | / | 20.1% | /
CCOC(=O)c1cn2nc(N3CCCCC3)ccc2n1 | 0.1% | 8.1% | ? | -1.3 | -3.7% | -6.1%
COc1cccc(OCC(=O)N(Cc2nc(-c3ccc(Cl)cc3)no2)C(C)C)c1 | 0.3% | 2.4% | ? | 1.6 | 7.3% | 4.9%
Cc1ccc(C(=O)N/N=C/C2=Cc3ccccc3OC2C)cc1 (stereo not drawn) | -4.3% | -9.6% | ? | -0.5 | 0.8% | -19.0%
COc1ccc(CNC(=O)c2ccc(CNS(=O)(=O)c3ccc(F)cc3)cc2)cc1 | / | -14.2% | 5.1% | / | / | /
COc1ccccc1NC(=O)c1c(-c2ccc(C)cc2)nnc2ccccc12 | / | 9.9% | 13.1% | / | / | /
Cc1ccc(NC2=Nc3ccccc3N3C2=Nc2c(c(C)nn2-c2ccccc2)C3c2ccc(O)c(O)c2)cc1 (stereo not drawn) | -4.3% | 123.6% | 11.2µM* | -2.9 | -20.6% | -0.6%
FC(F)(F)c1ccccc1NC(=S)N1CCCC1 | -0.8% | 14.9% | 1.9% | -38.1* | 3.8% | -5.1%
Oc1ccccc1/C=N/NC(=S)NC1CC2CC1C1C=CCC21 (stereo not drawn) | -11.6% | 4.47µM* | ? | -1.1 | -2.1% | -12.7%
COc1cc(NC(=O)Cn2c(C)cc(C)c(C#N)c2=O)cc(OC)c1 | / | 23.0% | 11.7% | / | / | /
O=C1N(Cc2cccnc2)C[C@@H]2C[C@@H](c3cccc(OC4CCCC4)c3)N3CCC[C@@]123 | -0.4% | -3.7% | 2.6% | -50.9* | 9.5% | -0.3%
CC1CCC(NC(=O)COc2ccc(C(=O)c3ccccc3)cc2)CC1 (stereo not drawn) | 2.5% | -1.1% | ? | -44.8* | 5.6% | -15.9%
Cc1ccc(C)c(NC(=O)CSc2nnc(CNC(=O)c3ccccc3)n2-c2ccccc2)c1 | / | -9.3% | -17.4% | / | 1.3% | /
Cc1ccc(-c2c(C(=O)NCCc3ccc(Cl)cc3)oc(=O)c3ccccc23)cc1 | / | 4.9% | 4.47µM* | / | -11.3% | /
O=C(N/N=C/c1cc([N+](=O)[O-])ccc1O)c1ccc2c(c1)OCCO2 | -1.6% | 3.55µM* | ? | 2.5 | -2.5% | -6.2%
CCc1nc2c(OCc3ccc(C(F)(F)F)cc3)cccn2c1N(C)C(=O)C1CC1 | / | -7.2% | 14.1µM* | 0.1 | -7.5% | /
CCOC(=O)c1c(C)[nH]c(C)c1S(=O)(=O)N1CCC(C(=O)Nc2cc(Cl)ccc2OC)CC1 | / | 0.2% | -17.0% | / | / | /
SMILES | MmCpn inh | HEK293 tox | GLP1R inv ag | CCT modulator | GLP-1R agonist | uPA generation
COc1ccc(Nc2nc(-c3sc(C)nc3C)cs2)c(OC)c1 | -12.0% | -11.1% | -23.7% | -14.1 | ? | 4.47µM*
CCc1ccc(NC(=O)C2CCCN(S(=O)(=O)c3ccc4[nH]c(=O)ccc4c3)C2)cc1 (stereo not drawn) | -4.3% | ? | -11.8% | -70.7* | -1.6% | 5.2%
O=C(Nc1ccccc1C(F)(F)F)c1ccc(CN2CCC(Cc3ccccc3)CC2)cc1 | -0.1% | ? | 8.91µM* | 0.4 | -1.9% | -4.6%
Cc1ccc(CNC(=O)C2CCCN(C(=O)Nc3ccc(F)cc3)C2)cc1 (stereo not drawn) | 1.8% | 3.1% | -7.9% | 0.7 | 4.5% | -1.0%
Cc1ccc(Cn2c(/C=C/c3ccco3)nc3ccccc32)cc1 | -3.0% | -10.6% | 11.2µM* | 0.5 | 6.7% | 16.9%
Cc1onc(-c2ccccc2Cl)c1C(=O)O/N=C(\N)c1ccccc1 | 0.3% | ? | 10µM* | -3.2 | 16.0% | ?
CCOc1ccc(-c2nc(CSCC(=O)NC3CCN(Cc4ccccc4)CC3)c(C)o2)cc1 | / | 5.7% | 8.91µM* | 1.2 | 8.4% | /
COc1ccc(N=C2C(=S)N(c3ccc(OC)cc3)C(=NS(=O)(=O)c3ccccc3)N2c2ccccc2)cc1 | / | -12.5% | -23.3% | -5.9 | -1.1% | -3.3%
COc1ccc(-c2noc(CSc3nnc(-c4ccncc4)n3-c3ccc(C)c(C)c3)n2)cc1 | / | -7.8% | -9.8% | / | / | /
S=C(NCCN1CCOCC1)N/N=C/c1cccs1 | 0.0% | -11.7% | 3.16µM* | -22.6 | 4.2% | -90.7%
COc1ccc(NC(=O)C[C@H]2C(=O)N(C3CCCCC3)C[C@@H]2c2ccccc2)cc1 | / | -6.4% | -7.7% | 1.1 | -4.6% | /
CCN(CC)CC(O)Cn1c(C)c(-c2ccccc2)c2cc([N+](=O)[O-])ccc21 (stereo not drawn) | 0.7% | ? | 4.47µM* | 0.4 | 1.7% | 1.8%
O=c1c2ccccc2nc(SCCN2CCOCC2)n1CCc1ccccc1 | 3.2% | 8.0% | 10µM* | -1.3 | 26.2% | -8.0%
Cc1ccc(CSc2cn(CC(=O)N3CCCCCC3)c3ccccc23)cc1 | / | 0.2% | 10µM* | / | / | /
CCOC(=O)c1c(NC(=O)CSc2nnc(-c3ccco3)o2)sc(C)c1C | -3.5% | -21.8% | 0.0% | -1.9 | 0.8% | -7.1%
COc1ccc(Cl)cc1NC(=O)c1cc(S(=O)(=O)N2CCc3ccccc32)cn1C | / | 2.8% | -4.7% | / | / | /
COC(=O)c1cn(C(=O)c2ccccc2Cl)c2ccccc12 | 0.9% | ? | ? | -0.7 | 6.9% | -3.7%
COc1ccc(/C=N/Nc2nncn2N)cc1Br | -0.1% | ? | ? | -0.5 | -29.9% | -13.3%

Screening data from PubChem.
